Compounds with a hit are over-represented: about 5.1% of the library has one in this group of screens.
MPTP inh – inhibitors of mitochondrial permeability transition pore; hit rate 1.4% among 360,000; inhibition, % at 10 µM; isolated mouse mitochondria, Ca2+ swelling absorbance, 30 min;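 active = inhibition of 50% or more, scaled per plate between neutral and stimulator controls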;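 also: 0% = DMSO wells given calcium and 100% = 1 mM EGTA wells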
CRFBP-R2 block – antagonists of CRF-binding protein/CRF-R2 receptor complex; HEK293 CRF-R2/CRF-BP, CRF-induced calcium fluorescence; inhibition, % at 11.8 µM; hit rate 0.59% among 350,000; AID 588475;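 active = inhibition of the ligand-induced calcium signal above about 50% at the single tested concentration, limit read from the data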
GRIN3A LBD mod – NR3A (human) ligand-binding domain modulation | NR3A LBD differential scanning fluorimetry, Tm shift; 0% = protein alone, 100% = glycine-bound protein | Tm shift relative to glycine control, % at 25 µM | hit rate 2.5% among 340,000;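 active = melting temperature shift of at least 10% of the positive control shift, at one fixed dose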
ANO1 block – inhibitors of mouse TMEM16A calcium-activated chloride channel; Q8BHY3; HEK293 TMEM16A/YFP iodide influx fluorescence, ionomycin; normalized B-score (activity score, 25-100; higher = stronger inhibition) at 10 µM; hit rate 1.2% among 310,000; AID 588511;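 active = ratio plate-corrected score three or more library SD toward inhibition, starting fluorescence score within five deviations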;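 also: score derived from kinetic fluorescence span divided by baseline fluorescence per well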
Target sequence (Q8BHY3 whole entry, looked up): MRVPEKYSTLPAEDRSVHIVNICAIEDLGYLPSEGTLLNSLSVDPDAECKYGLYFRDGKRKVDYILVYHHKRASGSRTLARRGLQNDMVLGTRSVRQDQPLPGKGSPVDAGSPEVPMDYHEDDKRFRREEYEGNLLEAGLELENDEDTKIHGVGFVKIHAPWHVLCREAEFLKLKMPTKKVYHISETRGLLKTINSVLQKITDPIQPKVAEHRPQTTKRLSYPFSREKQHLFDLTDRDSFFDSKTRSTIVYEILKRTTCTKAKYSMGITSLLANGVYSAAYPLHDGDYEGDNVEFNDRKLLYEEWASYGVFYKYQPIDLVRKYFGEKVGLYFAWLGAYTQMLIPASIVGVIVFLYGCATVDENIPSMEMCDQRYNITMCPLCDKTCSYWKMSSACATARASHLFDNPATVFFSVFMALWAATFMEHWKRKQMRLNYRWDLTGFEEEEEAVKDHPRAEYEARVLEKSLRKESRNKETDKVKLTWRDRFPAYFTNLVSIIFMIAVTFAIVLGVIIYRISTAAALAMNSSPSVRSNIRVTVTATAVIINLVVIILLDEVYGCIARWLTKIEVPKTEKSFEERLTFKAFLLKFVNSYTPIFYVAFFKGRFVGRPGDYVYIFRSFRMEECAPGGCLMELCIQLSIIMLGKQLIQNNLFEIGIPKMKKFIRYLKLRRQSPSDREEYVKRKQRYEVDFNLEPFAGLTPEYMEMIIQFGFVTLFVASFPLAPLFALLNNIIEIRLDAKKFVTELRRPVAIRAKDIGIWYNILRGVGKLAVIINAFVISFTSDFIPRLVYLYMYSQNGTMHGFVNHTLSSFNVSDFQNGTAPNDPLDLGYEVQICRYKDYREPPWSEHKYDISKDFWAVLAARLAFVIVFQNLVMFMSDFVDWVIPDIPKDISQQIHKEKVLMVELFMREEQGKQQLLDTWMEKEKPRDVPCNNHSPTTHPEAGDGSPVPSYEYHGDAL
CRFBP-R2 agonist – agonists of human CRF-binding protein/CRF-R2 receptor complex | HEK293 CRF-R2/CRF-BP, calcium dye fluorescence (FLIPR); percent of saturating CRF peptide response | activation, % at 13.2 µM | hit rate 0.46% among 350,000 | AID 588473;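 active = activation of at least 50%, plus an integration ratio under a set limit after plate pattern correction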;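 also: plate controls were neutral control wells without compound for no effect and CRF at EC100 for full effect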
ANO1 activ – activators or potentiators of mouse TMEM16A chloride channel; B-score at 10 µM; hit rate 0.3% among 340,000; Q8BHY3; HEK293 TMEM16A/YFP-H148Q/I152L, iodide quench fluorescence; hits give low values;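 active = fluorescence-ratio B-score plate-corrected deviation score at least 3 library SD below zero, with starting fluorescence score within 5 deviations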;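 also: channel opened by trigger with iodide after compound preincubation; score built on the fluorescence ratio of max minus min over baseline; more negative score means more quench and so TMEM16A activation or potentiation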
Rh123 counter – mitochondrial membrane potential, counter-screen. shares compounds with MPTP inh. isolated mitochondria, Rhodamine 123 fluorescence. inhibition, % at 10 µM. hit rate 78% among 5,000; in the data active = inhibition above about 22%;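 also: 0% = DMSO vehicle and 100% = positive control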
MPTP swell DR – dose response confirmation of mitochondrial permeability transition pore inhibitors; shares compounds with MPTP inh; isolated mitochondria swelling, absorbance; IC50, µM; hit rate 58% among 780; in the data active = IC50 below about 20 µM
MPTP cs DR – active in counter-screen for permeability transition pore inhibitors; hit rate 49% among 780; IC50, µM; AID 651564; isolated mitochondria counterscreen, fluorescence read-out; shares compounds with MPTP inh; in the data active = IC50 below about 80 µM
An asterisk follows results filed as active; i = inactive; . = no result shown.

SMILES	MPTP inh	CRFBP-R2 block	GRIN3A LBD mod	ANO1 block	CRFBP-R2 agonist	ANO1 activ	Rh123 counter	others
CCOC(=O)c1c(-c2ccc(OC)cc2)oc2ccc(O)cc12	0	2	-5	i	0	i	.
CCN1C(=O)[C@H]2[C@@H](c3ccc(C)cc3)N3C(=O)N(c4ccc(C(F)(F)F)cc4)C(=O)[C@@]3(CC(C)C)[C@H]2C1=O	94*	-24	-9	i	1	i	98*
O=C(CSc1ccc2nnc(-c3cccnc3)n2n1)Nc1ccc(F)cc1	1	7	0	i	0	i	.
CCOC(=O)C1=C(O)c2ccccc2C(=O)/C1=C\c1ccc(CC)cc1	67*	-116	-8	i	23	i	77*
CCOC(=O)C1=C(Cc2ccc(C)cc2)C(=O)c2ccccc2C1=O	.	.	.	i	.	.	.
CC(=O)Nc1nc(C)c(CCCOc2ccc([N+](=O)[O-])cc2)c(=O)[nH]1	0	13	0	i	-1	i	.
COC(=O)c1[nH]c(C)c(/C(O)=C2\C(=O)C(=O)N(CCN(C)C)C2c2cccs2)c1C (stereo unspecified)	1	-4	5	i	-1	i	.
COc1ccc(C2CC(c3ccccc3)=NN2c2ccc(N)cc2)cc1 (stereo unspecified)	73*	-10	-5	i	-1	i	71*
Cc1ccc(Nc2nc(NCCCN3CCOCC3)nc(N)c2[N+](=O)[O-])cc1C	67*	-92	-5	i	-3	i	-4	MPTP swell DR=>100;MPTP cs DR=>80
O=C(Nc1ccc(C(=O)O)cc1)Nc1cccc([N+](=O)[O-])c1	81*	4	1	i	-1	i	76*
Cc1cc[n+](CC[n+]2ccc(C)cc2)cc1	-2	7	2	i	-1	i	.
Fc1ccc(-n2cc(CNCCc3ccccn3)c(-c3ccccc3Cl)n2)cc1	72*	-11	2	i	-1	i	1	MPTP swell DR=9.8*;MPTP cs DR=48*
CC(OC(=O)Nc1cccc(Cl)c1)C(=O)O (stereo unspecified)	-1	-3	.	i	0	i	.
CCOC(=O)c1sc(=S)n(C)c1NC(=O)c1ccc(C(C)(C)C)cc1	75*	10	5	25*	9	i	88*
COc1ccc(CNCCC(c2ccc(F)cc2)c2ccc(OC)cc2)cc1 (stereo unspecified)	56*	-29	0	i	2	i	-8
O=C(Nc1ccccc1)Nc1ccc2nnsc2c1	83*	13	42*	100*	11	i	72*
CCOC(=O)CNCCC(=O)c1ccc(Br)cc1	55*	-18	22*	i	-2	i	-4	MPTP swell DR=i;MPTP cs DR=>80
CCc1cccc(NC(=O)CCS(=O)(=O)c2cc3c(cc2C)NC(=O)CO3)c1	0	1	-1	i	0	i	.
Cc1cc(C2=CC(=O)C[C@H](c3ccc4c(c3)OCO4)C2)ccc1F	-1	5	0	.	2	i	.
COc1ccc(C)c2sc(N(CCN(C)C)C(=O)/C=C/c3cccs3)nc12	1	2	9	i	4	i	.
O=C(Nc1cccc(Cl)c1)N(CCCN1CCOCC1)Cc1ccccc1F	95*	-9	4	i	0	i	95*
Cc1ccc(C)c(NC(=O)c2cc3ccccn3n2)c1	53*	14	0	i	0	i	5	MPTP swell DR=i;MPTP cs DR=>80
Cc1nc2nc(C)n(CCN3CCOCC3)c(=O)c2c(-c2cccc([N+](=O)[O-])c2)c1C(=O)CCCCCCCCCCN1CCC(c2ccccc2)(c2ccccc2)CC1	59*	2	-8	.	1	i	107*
CCCCCCCCNc1ncnc2[nH]ncc12	71*	5	1	.	0	i	71*
CCCCOC(=O)C1=C(C)Nc2ncnn2C1c1ccc(OC)c(OC)c1 (stereo unspecified)	2	-9	-2	i	-1	i	.
SMILES	MPTP inh	CRFBP-R2 block	GRIN3A LBD mod	ANO1 block	CRFBP-R2 agonist	ANO1 activ	Rh123 counter	others
O=[N+]([O-])c1ccc(C2=NN(CCO)C(=Nc3ccc(OC(F)(F)F)cc3)SC2)cc1	54*	-2	-9	i	2	i	53*
CC1Cc2cc(/C=C3/SC(=S)NC3=O)ccc2O1 (stereo unspecified)	23	8	-3	i	-3	i	.
OC(CNCCC(c1ccccc1)c1ccccc1)COc1ccccc1 (stereo unspecified)	77*	-10	0	i	2	i	15	MPTP swell DR=2.9*;MPTP cs DR=18*
COc1ccc(C(=O)OCn2nnc3ccccc3c2=O)cc1[N+](=O)[O-]	-1	0	6	i	6	i	.
Cc1c2ccccc2nc2c(F)c(NCCO)c(F)c(F)c12	1	-9	-8	i	19	i	.
CCOC(=O)c1ccc(NC(=O)c2nc[nH]c2C(=O)NC[C@H](C)O)cc1	0	17	.	.	-1	.	.
CN(C(=O)c1cccc(NC(=O)C2CCN(C(=O)OC(C)(C)C)CC2)c1)C1CCCCC1	0	-8	-1	.	0	i	.
N#Cc1cc(-c2ccccc2)cnc1Sc1ccc(Cl)cc1	5	-4	0	i	1	i	.
COc1ccc(-c2ccc(C(=O)NCc3ccncc3)c3occc23)c(C)c1	92*	.	.	.	.	.	112*
Cc1nn(-c2ccccc2)c2c1C(c1cccs1)C(C#N)=C(N)O2 (stereo unspecified)	75*	9	-9	i	-2	i	7
O=C(Nc1ccccc1)Nc1ccc2snnc2c1	101*	-3	32*	i	16	i	92*
Cc1ccc(NC(=O)CN2CCN(S(=O)(=O)c3ccc4c(c3)OCCO4)CC2)c(C)c1	0	4	.	.	-2	.	.
CCCCCCCCCCn1c2c(c(=N)c3c1CCC3)CCC2	85*	-41	-7	100*	20	i	99*
CN(/N=C/c1ccccc1Cl)c1ncc(Cl)cc1C(F)(F)F	-1	0	-1	i	4	i	.

Source: PubChem (several laboratories)
